ABHD5-PLIN5 inh: blocks binding of human ABHD5 to perilipin-5 | Q00G26+Q8WTS1 | Split G. princeps luciferase complementation, luminescence, 4 h | inhibition, % at 4 µM | actives 0.78% (n = 360,000);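 active = inhibition above the mean inhibition across every tested compound plus 3 SD, cut at about 22% in these data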
NTR1 ag: NTR1 (human) agonism. P30989. NTR1-U2OS beta-arrestin-GFP spot imaging, agonist mode. activation, % at 20 µM. actives 0.17% (n = 330,000);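 active = activation at or above 40% of the spot to cytoplasm intensity ratio, with at least 20 cells analyzed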
m5-HT2A agonist: agonists of mouse serotonin 5-HT2A receptor (HTR2A); P35363; CHO-K1 mHTR2A beta-arrestin complementation, luminescence; percent of 30 µM serotonin response; activation, % at 7.6 µM; actives 0.66% (n = 360,000); AID 624169;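 active = activation above a run cutoff, the mean activation of all tested compounds plus 3 SD, cut at about 14% in these data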
Beta2AR agonist: agonists of human beta-2 adrenergic receptor inducing internalization; P07550; Am2.2-beta2AR cells, FAP receptor internalization, flow cytometry; response, % (no concentration beside the values); actives 0.43% (n = 340,000); AID 504454;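 active = response above a set limit, near 3 SD of response in nonfluorescent compounds, cut at about 42% in these data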
Target sequence (P07550 whole entry, looked up): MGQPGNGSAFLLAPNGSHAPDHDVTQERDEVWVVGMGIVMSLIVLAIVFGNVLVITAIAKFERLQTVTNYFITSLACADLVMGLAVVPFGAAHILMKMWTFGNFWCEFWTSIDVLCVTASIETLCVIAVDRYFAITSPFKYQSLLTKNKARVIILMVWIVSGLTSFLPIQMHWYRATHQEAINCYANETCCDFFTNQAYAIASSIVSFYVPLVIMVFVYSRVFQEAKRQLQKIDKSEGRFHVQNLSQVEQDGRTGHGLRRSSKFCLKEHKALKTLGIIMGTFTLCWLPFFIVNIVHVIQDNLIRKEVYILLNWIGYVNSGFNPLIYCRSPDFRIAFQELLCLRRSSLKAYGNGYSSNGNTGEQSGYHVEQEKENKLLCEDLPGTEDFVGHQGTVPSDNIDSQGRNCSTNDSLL
Granule exo inh: lytic granule exocytosis inhibition; TALL-104 LAMP-1 surface exposure, flow cytometry; cells stimulated with thapsigargin and PMA; inhibition, % at 10 µM; actives 0.66% (n = 360,000); AID 651702;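 active = inhibition above about 55%, limit read from the data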
MOR ag counter: activates human mu opioid receptor in HTR2A counterscreen; shares compounds with m5-HT2A agonist; U2OS OPRM1 beta-arrestin PathHunter, luminescence; DMSO 0%, DAMGO 9.3 µM 100%; activation, % at 9.3 µM; actives 5.3% (n = 2,300);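 active = mean activation above the mean of DMSO-only wells plus 3 SD, cut at about 0.5% in these data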
HTR2A ag conf: confirmation of mouse HTR2A serotonin receptor agonists. shares compounds with m5-HT2A agonist. CHO-K1 PathHunter beta-arrestin recruitment, luminescence; DMSO 0%, 30 µM serotonin 100%. activation, % at 7.6 µM. actives 19% (n = 2,300). AID 624381;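 active = mean activation across triplicates above the hit threshold derived in the original primary screen, cut at about 15% in these data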
Each line names hits and unclear results; the compound was inactive in the other large screens (follow-up assays come after a bar, where shown). An excerpt weighted towards active compounds, which were near 2.3% of everything screened.

Cc1cc(C)nc(SSc2nc(C)cc(C)n2)n1	none
CCOC(=O)CSc1[nH]c2cc(OC)ccc2c1[N+](=O)[O-]	none
Cn1c(Cc2cccs2)nnc1SCC(=O)Nc1ccc(F)cc1F	m5-HT2A agonist 15 | MOR ag counter inactive | HTR2A ag conf inactive
COC(=O)Cc1c(C)c2ccc(OCC(=O)N3CCCC(C)C3)c(C)c2oc1=O (configuration not stated)	m5-HT2A agonist 15 | MOR ag counter inactive | HTR2A ag conf inactive
CCOc1ccccc1NC(=O)CSc1nnc(CNC(=O)c2ccccc2F)o1	m5-HT2A agonist 17 | MOR ag counter inactive | HTR2A ag conf inactive
COc1ccc(NC(=O)CN2CCN(c3c(C)cc(C)cc3C)CC2)cc1	none
CCOc1ccccc1N(CC(=O)Nc1ccc(OC)cc1OC)S(=O)(=O)c1ccccc1	none
COc1cccc(COC(=O)C(Cc2ccccc2)NC(=O)c2ccco2)c1 (configuration not stated)	m5-HT2A agonist 17 (no result: NTR1 ag, Beta2AR agonist) | MOR ag counter inactive | HTR2A ag conf inactive
O=C(CNS(=O)(=O)c1cccc(F)c1)OCC(=O)N1CCCC1=O	none
CC(=O)Nc1ccc(S(=O)(=O)N2CCN(C(=O)Cc3ccccc3)CC2)cc1	m5-HT2A agonist 17 | MOR ag counter inactive | HTR2A ag conf inactive
O=C(CCS(=O)(=O)c1ccc(Cl)cc1)OCC(=O)N1CCCCC1	m5-HT2A agonist 16 | MOR ag counter inactive | HTR2A ag conf inactive
OCCC1CN(Cc2ccncc2)CCN1C1CCCC1 (configuration not stated)	none
Oc1ccccc1/C=N/n1c2ccccc2c2ccccc21	m5-HT2A agonist 16 | MOR ag counter inactive | HTR2A ag conf inactive
CC(C)C(=O)NCCc1c[nH]c2ccccc12	none
CCCCCCSc1cc(C)nc2ncnn12	m5-HT2A agonist 21 | MOR ag counter inactive | HTR2A ag conf inactive
CC(C)NC(=O)C1(C)CCN1C(=O)c1ccc(F)c(Cl)c1 (configuration not stated)	m5-HT2A agonist 15 (no result: NTR1 ag, Beta2AR agonist) | MOR ag counter inactive | HTR2A ag conf inactive
NC(=O)Cn1nc(C(F)(F)F)c2c1CCCC2	m5-HT2A agonist 40 | MOR ag counter inactive | HTR2A ag conf inactive
CN(Cc1ccccc1)C(=O)c1ccc2sc([C@@H]3O[C@H](CO)[C@H](O)[C@H](O)[C@H]3O)nc2c1	m5-HT2A agonist 21 (no result: NTR1 ag, Beta2AR agonist) | MOR ag counter inactive | HTR2A ag conf inactive
CC1CN(C(=O)c2cccc(S(=O)(=O)N3CCN(c4ccccc4)CC3)c2)CC(C)O1 (configuration not stated)	none
COc1ccccc1NC(=O)NNC(=O)CCN1CCOCC1	none
Nc1ncnc2c1ncn2[C@@H]1O[C@H](C(=O)N2CCC[C@@H]2C(=O)OCc2ccccc2)[C@@H](O)[C@H]1O	m5-HT2A agonist 15 (no result: NTR1 ag, Beta2AR agonist) | MOR ag counter inactive | HTR2A ag conf inactive
Cc1ccc(Oc2ccc(NS(=O)(=O)c3cccc(C(=O)O)c3)cc2)cc1	m5-HT2A agonist 15 | MOR ag counter inactive | HTR2A ag conf inactive
CCOc1ccc(/C=C2\CCC(C3CCCC3)C2=O)cc1 (configuration not stated)	none
CC1(C)OC(=CC=Nc2ccc(Cl)cc2)OC1(C)C	none
O=C(Nc1ccc(F)cc1)C1CCN(S(=O)(=O)c2cccc3nonc23)CC1	none
O=C(Cn1ccc(C(F)(F)F)n1)N/N=C/c1ccc(N2CCOCC2)cc1	none
COc1cccc(OC)c1C(=O)Nc1ccc(C(=O)c2ccncc2)cc1	m5-HT2A agonist 19 | MOR ag counter inactive | HTR2A ag conf inactive
O=C(NCc1ccccc1)C(c1ccc(C(F)(F)F)cc1)n1c(=O)c(-c2cc3ccccc3[nH]2)nc2ccccc21 (configuration not stated)	none (no result: NTR1 ag, Beta2AR agonist)
Cc1ccc(OCCNC(=O)[C@H]2O[C@@H](n3ccc(=O)[nH]c3=O)[C@H](O)[C@@H]2O)cc1C	m5-HT2A agonist 43 (no result: NTR1 ag, Beta2AR agonist) | MOR ag counter inactive | HTR2A ag conf inactive
O=Cc1ccc(N2CCCC2)c([N+](=O)[O-])c1	none
Cc1cc(CN(C)C(=O)C2CCC(=O)N(CCc3ccccc3)C2)n[nH]1 (configuration not stated)	none
O=C(O)CSc1cnc2ccccc2n1	m5-HT2A agonist 18 | MOR ag counter inactive | HTR2A ag conf inactive
CCOC(=O)C1CCN(C(=O)Nc2ccccc2Cl)CC1	m5-HT2A agonist 15 | MOR ag counter inactive | HTR2A ag conf inactive
c1ccc(NC2=NCCCCS2)cc1	none
Cc1cc(C)n2c(NC3CCCCC3)c(-c3ccccn3)nc2n1	none (no result: NTR1 ag, Beta2AR agonist)
CC1CCCC(C)N1C(=O)COC(=O)CSc1ccc(C(N)=O)cc1[N+](=O)[O-] (configuration not stated)	m5-HT2A agonist 16 | MOR ag counter inactive | HTR2A ag conf inactive
COc1ccc(NC(=O)Cn2nnc(C(=O)NCc3cccs3)c2N)cc1	m5-HT2A agonist 15 | MOR ag counter inactive | HTR2A ag conf inactive
Fc1ccc(NC(=S)Nc2cccnc2)c(F)c1F	none
CCCN(CCC)CC(=O)NCC1(c2ccccc2)CCOCC1	m5-HT2A agonist 17 | MOR ag counter 0.5 | HTR2A ag conf inactive
Cc1cccc(C(C)C)c1NC(=O)COC(=O)CN1C(=O)C2CC=CCC2C1=O (configuration not stated)	m5-HT2A agonist 20 | MOR ag counter inactive | HTR2A ag conf inactive
COc1ccc2[nH]cc(CCN=C3SCC(=O)N3C)c2c1	m5-HT2A agonist 18 | MOR ag counter inactive | HTR2A ag conf inactive
Cc1nn(C)c(Cl)c1CN1CCN(C2CCCC2)C(CCO)C1 (configuration not stated)	m5-HT2A agonist 24 | MOR ag counter inactive | HTR2A ag conf inactive
O=C(NCc1ccccc1)C(c1cccc2ccccc12)n1c(=O)c(-c2cc3ccccc3[nH]2)nc2ccccc21 (configuration not stated)	none (no result: NTR1 ag, Beta2AR agonist)
COc1ccc(O)c(/C=N/NC(=S)Nc2cccc(S(=O)(=O)N(C)C)c2)c1	none (no result: NTR1 ag)
O=Nc1c(O)n(Cc2cccc(C(F)(F)F)c2)c2ccccc12	m5-HT2A agonist 16 | MOR ag counter 0.7 | HTR2A ag conf inactive
C=CCn1c(-c2ccccn2)n[nH]c1=S	none (no result: NTR1 ag, Beta2AR agonist)
C=C(C)C1CC=C(CN2CCC(C(=O)OCC)CC2)CC1 (configuration not stated)	m5-HT2A agonist 18 | MOR ag counter inactive | HTR2A ag conf 26

From PubChem
